Screens (PubChem BioAssay)
Sampled rows, rich in hits. Any-hit rate of the full collection: about 4.6%.
D1 agonist: Allosteric Agonists of the Human D1 Dopamine Receptor: qHTS; activation, % at 2 µM; AID 504660, 2011; HEK293 T-REx D1 cells, calcium flux, agonist mode; 360,000 compounds, 1% hits; also: 0% is about no effect
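Inducible HEK293 T-REx D1 cells, force-coupled to calcium signalling, were plated at 4000 cells/well with tetracycline and held overnight at 30 C. After no-wash calcium dye loading, compound-evoked calcium rise over 180 s flagged agonists.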
D1 antag: Antagonist of Human D 1 Dopamine Receptor: qHTS. D(1A) dopamine receptor (Homo sapiens), P21728. HEK293 TREx D1 cells, calcium flux, dopamine EC80; hits give low values. activity change, negative = inhibition, % at 10 µM. 360,000 compounds, 3.2% hits. AID 504652, 2011; in the data active = activity change below about -30%; also: % is scaled to controls: 0 for no effect and ±100 for the full control effect
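Using tetracycline-induced force-coupled D1 Hek293 cells and a calcium dye, signals were followed for 180 s after compound, then for 180 s after EC80 dopamine, to detect inhibitors.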
TRHR ag: qHTS for Small Molecule Agonists and Allosteric Enhancers of Human TRH Receptor: Primary Screen for Agonists. TRHR cells, calcium flux fluo-8, FDSS agonist mode. AID 493084, 2011. activation, % at 2 µM. 360,000 compounds, 0.18% hits; also: 0% is about no effect
Target sequence (P34981 whole entry, looked up): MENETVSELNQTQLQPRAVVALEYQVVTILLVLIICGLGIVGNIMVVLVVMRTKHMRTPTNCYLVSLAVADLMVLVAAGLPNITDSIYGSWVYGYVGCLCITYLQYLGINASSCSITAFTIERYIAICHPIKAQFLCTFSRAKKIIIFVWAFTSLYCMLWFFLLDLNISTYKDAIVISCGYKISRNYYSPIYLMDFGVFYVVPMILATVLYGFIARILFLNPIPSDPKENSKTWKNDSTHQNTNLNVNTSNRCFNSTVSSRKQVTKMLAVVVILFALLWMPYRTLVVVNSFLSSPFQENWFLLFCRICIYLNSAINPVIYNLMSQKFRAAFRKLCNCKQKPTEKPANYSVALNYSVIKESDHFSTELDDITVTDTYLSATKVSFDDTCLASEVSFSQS
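TRHR-expressing cells loaded with fluo-8 calcium dye; 23 nL library compound pin-transferred, kinetic FDSS fluorescence (Ex 480/Em 530) recorded about 180 s for agonist-induced calcium release, before a 10 nM TRH EC20 addition for potentiator mode.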
D1 PAM: Potentiators of Human D1 Dopamine Receptor: qHTS. D(1A) dopamine receptor (Homo sapiens), P21728. HEK293 TREx D1 cells, calcium flux, dopamine EC20 potentiation. 360,000 compounds, 0.036% hits. potentiation, % at 10 µM; in the data active = potentiation above about 30%; also: 0% is about no effect
TRHR PAM: qHTS for Small Molecule Agonists and Allosteric Enhancers of Human TRH Receptor: Primary Screen for Enhancers. Thyrotropin-releasing hormone receptor (Homo sapiens), P34981. TRHR cells, fluo-8 calcium fluorescence, EC20 TRH enhancement. enhancement, % at 2 µM. 360,000 compounds, 0.66% hits; in the data active = enhancement above about 30%; also: 0% is about no effect
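Enhancer read-out: after compound pinning and an initial kinetic agonist-mode read, an EC20 of TRH (10 nM final) was injected and fluo-8 calcium signal (Ex 480/Em 530) followed at 1 s/cycle for 100 cycles in TRHR-expressing cells.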
Active calls of the source: *; . = no result shown; ! = not active in a repeat. Rule as the data show it, unless noted: active = activation above about 30%; inactive = the rest.

SMILES	D1 agonist	D1 antag	TRHR ag	D1 PAM	TRHR PAM
Cc1nn(-c2ccccc2)c(-n2cccc2)c1C(=O)NCc1ccccc1Cl	23.5	-8.2	1.9	-4.1	-6.5
CC(C)CCn1c(/C=C/c2ccccc2)nc2ccccc21	10.5	-32.4*	-0.8	-5.0	1.2
Cc1ccc(C)c(N2CCN(C(=O)c3ccc4[nH]c(C)c(C)c4c3)CC2)c1	0.1	-32.9*	0.0	-3.6	22.7
Cc1nn(C)c(C(=O)NNC(=O)Nc2cccc(C(F)(F)F)c2)c1Cl	10.5	-30.4*	0.0	-6.3	-16.3
CCN(C(=O)Cn1nc(C)n2c(cc3cc(C)ccc32)c1=O)c1ccccc1	0.5	-42.7*	-0.6	-5.5	1.3
CCCSc1nnc(NC(=O)c2nc(SC)ncc2Cl)s1	0.4	-35.7*	-0.1	-3.6	-0.5
O=S1(=O)CC/C(=N/Nc2ccccn2)c2cc(F)ccc21	0.4	0.2	0.3	-0.6	-4.2
NC(=O)CC(NC(=O)Cc1ccc(Br)cc1)c1ccc(N2CCCCCCC2)c([N+](=O)[O-])c1 (stereo unspecified)	0.1	-6.6	-0.7	-1.6	9.2
OCCNCc1ccc(OCc2ccc(Cl)cc2Cl)cc1	29.9	4.2	2.2	-4.3	10.0
O=C(NC1CCN(Cc2ccc(Cl)cc2)CC1)c1cn(-c2ccccc2)nc1-c1cccnc1	1.6	-49.5*	1.1	.	7.0
Cc1nc(=O)c(-c2ccccc2)c(C)n1CCO	1.5	-36.9*	0.0	-4.1	-1.5
CC(C)CC(OC(=O)CNC(=O)c1ccccc1)C(=O)Nc1cc(C(F)(F)F)ccc1Cl (stereo unspecified)	5.3	-27.5	-1.8	-1.8	-8.3
COc1ccc(S(=O)(=O)NCc2cccn2Cc2cccc(C)c2)cc1OC	0.5	1.9	-0.8	0.1	-4.5
NC[C@@H]1O[C@H](C23CC4CC(CC(C4)C2)C3)Cc2c1ccc(O)c2O	118.3*	-78.3*	0.2	-5.3	3.2
Cc1cc(C)cc(NC(=O)c2cnn(-c3ccc(C)c(C)c3)c2C2CCNCC2)c1	11.9	3.1	-1.7	-3.5	18.3
CCc1ccccc1N1CC(c2nc3ccccc3n2CCCCOc2ccccc2OC)CC1=O (stereo unspecified)	60.1*	-7.2	3.8	0.4	-18.1
CCCNC(=O)Cn1c(=O)/c(=C\c2ccc(-c3cccc([N+](=O)[O-])c3)o2)s/c1=C\C(=O)C(C)(C)C	18.8	2.1	3.6	-3.4	7.0
CCc1ccc(NC(=O)c2nc(S(=O)(=O)Cc3ccccc3)ncc2Cl)cc1	4.4	-64.0*	-0.4	-13.0	14.8
CCCCn1c(N)c(N(CCOC)C(=O)c2ccc(C)c(S(=O)(=O)N3CCCCC3)c2)c(=O)[nH]c1=O	5.7	-38.0*	-0.2	-2.5	6.4
Cc1cccc(-c2nc3ccccc3n2Cc2ccccc2)c1	52.6*	-49.5*	-1.1	0.1	-4.5
O=c1cc(-c2ccccc2)c2cc(Cl)c3c(c2o1)CN(Cc1ccccc1)CO3	9.6	-0.5	9.3	0.2	3.5
COc1cc(OC)cc(-c2cc3nc(C)c(CCC(=O)NCc4ccc(Cl)cc4)c(C)n3n2)c1	4.1	2.4	0.4	-0.6	3.5
CC(Sc1nnc(-c2cccnc2)n1-c1ccccc1F)C(=O)N1CCCc2ccccc21 (stereo unspecified)	2.5	0.9	0.0	2.4	37.0*
CCN(CC)c1ccc2cc(-c3nnc(-c4cccc(Cl)c4)o3)c(=O)oc2c1	415.5*	-14.4	171.1*	38.5*	27.7
Cc1cccc(CNC(=O)CSCc2cnn(-c3ccccc3)c2-n2cccc2)c1	19.5	-11.6	-0.8	-1.8	6.5
SMILES	D1 agonist	D1 antag	TRHR ag	D1 PAM	TRHR PAM
O=C(Nc1ccccc1N1CCCC1)c1ccccc1F	4.9	-10.9	-0.3	-9.9	-2.2
NS(=O)(=O)c1ccc(CCNC(=O)c2cccc([N+](=O)[O-])c2)cc1	0.7	4.7	1.6	-1.6	-3.0
Cn1c(C(=O)N2CCCc3ccccc32)cc2sccc21	44.5*	-18.5	-0.4	-7.3	10.1
CC(C)(Oc1ccc(Cl)cc1)C(=O)NC1CCN(Cc2ccccc2)CC1	8.3	-51.2*	-0.1	-4.7	-1.6
COc1ccc(Cc2nc(-c3ccc(-n4cccc4)cc3)no2)cc1OC	32.2*	-38.9*	-0.2	5.1	0.8
CCN(Cc1ccccc1)S(=O)(=O)c1ccc(S(=O)(=O)N(Cc2cccc(OC)c2)CC2CCCO2)cc1 (stereo unspecified)	31.4*	12.2	6.2	-3.0	4.2
O=S(=O)(c1ccc(F)cc1)N(Cc1nc(-c2ccc(Cl)cc2)no1)C1CCCCC1	9.7	-6.5	1.3	-3.5	-0.1
NS(=O)(=O)c1ccc(CCNC(=O)COC(=O)CCc2ccccc2)cc1	1.5	-16.0	0.1	-4.7	1.8
CCOP(=O)(c1ccccc1)c1nc(-c2ccc(F)cc2)oc1N1CCCCC1 (stereo unspecified)	32.9*	3.9	2.3	-4.1	0.5
COc1ccc2c(c1)c1c(c(=O)n(-c3cc(Cl)ccc3C)c(=O)n1Cc1ccc(F)cc1)n2C	0.1	-9.9	-0.7	-0.7	0.9
Cc1nn(C)c(C(=O)NNC(=S)NCc2ccccc2)c1Cl	6.2	-32.1*	-0.4	-6.2	39.1*
Clc1ccc2nc3c4ccccc4cnn3c2c1	0.7	-4.8	-1.0	-8.8	0.0
CC1=CC(C)(C)N(C(=O)c2ccc(F)cc2)c2cc3c(cc21)OCO3	71.8*	15.9	-1.3	0.1	4.5
O=C1N/C(=N\S(=O)(=O)Cc2ccccc2)S/C1=C/c1cc([N+](=O)[O-])ccc1O	267.1*	80.5	102.2*	22.4	48.9*
CCOC(=O)c1c(C)[nH]c(C)c1C(=O)COC(=O)/C=C/c1ccc(OC(F)F)cc1	1.9	2.7	0.1	33.2*	1.4
COc1ccc(NC(=O)CSc2nc(N)c(NC(=O)c3ccccc3F)c(=O)[nH]2)cc1	1.2	8.3	-0.1	-0.7	24.7
COCCn1c(-c2ccccc2)nc2ccccc21	3.2	-0.7	-1.2	1.4	-1.9
COc1ccc(-c2nnc(SCC(=O)Nc3cc(OC)ccc3OC)nc2-c2ccc(OC)cc2)cc1	2.1	-12.5	0.6	4.3	1.5
CCOc1ccccc1CNC(=O)c1ccc2nc(N3CCC(C)CC3)sc2c1	2.0	-13.6	0.0	-2.0	0.3
Cc1ccc(-c2nc3c(c(SCC(=O)Nc4cccc(C(=O)O)c4)n2)Cc2cccc(C)c2O3)cc1	0.9	-3.1	0.5	0.7	-2.6
